The values that follow come from PubChem BioAssay (NCI).

Each structure is given as a SMILES string. The panel holds about 83,000 compounds, 20% with a hit somewhere; the sample as a whole holds those more often.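 Cells were grown in 96-well plates and exposed to the test compound at a single concentration for 48 hours; results are reported as percent growth, with values below 10 considered active.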 Active and inactive are the calls of the source.

The experiment relates to HL-60(TB) leukemia. Kind of experiment: NCI-60 one-dose screen, 48 h (100 = growth as untreated, 0 = no growth, -100 = all killed). As to conditions: 10 µM unless noted.
`COc1ccc(NC(=O)c2sc3c(=O)[nH]c(C(F)(F)F)nc3c2C)cc1`: the growth is 106% (inactive).

With `O=C(NC(CSSCC(NC(=O)c1ccccc1)C(=O)O)C(=O)O)c1ccccc1` (stereo not given), the growth is 60.7% (inactive).

In the case of `C[n+]1c2ccccc2nc2ccc(NCCO)cc21`, the growth was 70.6% (inactive).

For `CC/C=C1/C(=O)C=C[C@@H]1C/C=C\CCCC(=O)OC`, the growth was 5.31% (active).

For `CCCCC/C=C/CCC(=O)N[C@H]1[C@H](Oc2c3cc4cc2Oc2ccc(cc2Cl)[C@@H](O[C@@H]2O[C@H](CO)[C@@H](O)[C@H](O)[C@H]2NC(C)=O)[C@@H]2NC(=O)[C@H](NC(=O)[C@@H]4NC(=O)[C@H]4NC(=O)[C@@H](Cc5ccc(c(Cl)c5)O3)NC(=O)[C@@H](N)c3ccc(O)c(c3)Oc3cc(O)cc4c3)c3ccc(O)c(c3)-c3c(O[C@H]4O[C@H](CO)[C@@H](O)[C@H](O)[C@@H]4O)cc(O)cc3[C@H](C(=O)O)NC2=O)O[C@H](CO)[C@H](O)[C@@H]1O`, the growth was 105% (inactive).

Consider `CC(C(C(=O)N1CCCCC1)N1CCCCC1)N1CCCCC1` (stereo not given), for which the growth is 104% (inactive).

With `C[n+]1c2ccccc2c(Nc2ccc(N3CCCCC3)cc2)c2[nH]c3ccccc3c21`, the growth is -55.6% (active).

As to `CC(C)c1ccc(C(=O)Nc2sc3c(CN(C)C)c(O)ccc3c2C(N)=O)cc1`, the growth is 24.2% (inactive).

Take `O=[N+]([O-])c1cc2ncccc2c2ncccc12`: the growth is 88.1% (inactive).

On to `CCCCCCCCNC(C)C(O)c1ccc(SC(C)C)cc1` (stereo not given), for which the growth was -70.1% (active).

For `COc1ccc(C(=O)COc2cccc(/C=C3\CSc4ccc(C)cc4C3=O)c2)cc1`, the growth is 45.6% (inactive).

As for `O=C1C=CC(=O)N1c1cccc2c1CCCC2`, the growth is 34.2% (inactive).

As to `C(=N\Nc1ncc(-c2cc3cc4c(cc3o2)OCO4)s1)/c1c[nH]c2ccccc12`, the growth is 2.27% (active).

For the compound `Cn1ccnc1C(=O)/C=C/c1ccc(C(=O)Nc2ccc(Cl)cc2)cc1`, the growth is -16.9% (active).

As to `Nc1c(C(=O)Nc2cccc3ncccc23)sc2nc3c(cc12)C(=O)CCC3`, the growth was 32.8% (inactive).

Take `CCOC(=O)c1c(NC(=O)CSc2n[nH]c3nc4ccccc4n23)sc(CC)c1C`: the growth was 97.9% (inactive).

Take `O=C(Oc1ccc2c(c1)sc1nc(-c3ccccc3)[nH]c(=O)c12)C(F)(F)F`: the growth was 2.56% (active).

With `Cc1nc(Cl)c2c(n1)N(C)c1ccc(Cl)cc1C(C)C2` (stereo not given), the growth is 72.2% (inactive).

As for `CC(C)n1nc(C#Cc2cccc(NC(=O)c3cccc(C(F)(F)F)c3)c2)c2c(N)ncnc21`, the growth was -18.9% (active).

Turning to `Cc1ccc(/C=C2\CNC/C(=C\c3ccc(C)cc3)C2=O)cc1`, the growth was -29.1% (active).

For `COc1nc(N)nc2c1ncn2C1OC(CO)CC1O` (stereo not given), the growth is 98.9% (inactive).

As to `N=C(N)c1ccc(-c2ccc(-c3cccs3)s2)cc1`, the growth was -46.6% (active).

In the case of `N#Cc1c(-c2ccc(Cl)cc2)csc1NC(=O)Nc1cccc(C(F)(F)F)c1`, the growth was -13% (active).

Consider `N=C(N)c1ccc(-c2ccc(-c3ccc4ccccc4c3)s2)s1`, for which the growth was -56.4% (active).

On to `CCOC(=O)C1=C(c2ccccc2)N=C2SC=C(c3ccc(Cl)cc3)N2C1c1ccc(Cl)cc1` (stereo not given), for which the growth is 52.6% (inactive).

With `CCOC(=O)c1cc(C(=O)c2ccc(OC)c(OC)c2)n2c1ccc1ccccc12`, the growth is 99.8% (inactive).

For the compound `O=C1Nc2ccccc2/C1=N/N=C/c1ccsc1`, the growth was 99.4% (inactive).

In the case of `COc1ccc2c(c1)c(-c1nc(-c3c[nH]c4ncccc34)cs1)cn2CCO`, the growth is 58% (inactive).

Regarding `Nc1nc2ccccc2c2c(=O)c3cc(F)ccc3sc12`, the growth was 99.4% (inactive).

In the case of `O=S=Nc1ccc([N+](=O)[O-])cc1`, the growth was 102% (inactive).

Consider `Oc1c(CN2CCCC2)cc(CSCc2ccccc2)c2cccnc12`, for which the growth was -23.7% (active).

For `C=CC(=O)N1CC2(CC(n3nc(-c4ccc(Oc5ccccc5)cc4)c4c(N)ncnc43)C2)C1`, the growth was 62.3% (inactive).

Turning to `CC(=O)N1C/C(=C/c2ccc(Cl)cc2)C(=O)/C(=C/c2ccc(Cl)cc2)C1`, the growth is 4.97% (active).

Turning to `CCOC(=O)c1cc(C)n(-c2ccc(C(=O)O)cc2)c1C`, the growth was 86.2% (inactive).

As for `O=S(=O)(Oc1ccc(-c2ccc3sccc3c2)cc1)c1ccc(F)cc1`, the growth was 97.1% (inactive).

For `COc1cc(C=C2C(=O)NC(=S)NC2=O)cc(CN2CCCC2)c1O`, the growth was 108% (inactive).

In the case of `CN(C)c1ccc(-c2ccc(-c3ccc(C(=N)N)c(F)c3)s2)cc1`, the growth was -46.1% (active).

Consider `O=C(Nc1nc(-c2ccccc2)cc(-c2ccc(Cl)cc2)n1)c1ccncc1`, for which the growth was 110% (inactive).

For `O=C(/C=C/c1ccc(Cl)nc1)c1ccc(Cl)cc1Cl`, the growth was 67.4% (inactive).

For the compound `CCOc1cc(/C=N\NC(=O)N/N=C/c2ccc(O)c(OCC)c2)ccc1O`, the growth is -22.2% (active).
